Source: the supplement of paper PMC10849652
About 8,800 targets were measured; listed, in parts, are those with a hit and a random draw of the rest. About 0.5% of all pairs of compound and target were hits.

Columns and labels:
Assay in all cases: log2 fold change, soluble protein after heating vs DMSO (PISA); higher = thermal stabilisation; K562 lysate, 10 uM; active = over 0.2 and 3.5 SD of the protein, either way, in both replicates (recomputed)
[1] = compound: C#Cc1cccc(Nc2ncnc3cc(OCCOC)c(OCCOC)cc23)c1 [erlotinib]
How it was run: (§1)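 The values are log-two fold changes in thermal stability compared with solvent controls and come from duplicates. They were obtained by TMTpro 16plex LC-MS/MS, with channel sums equalised, on the supernatant after 21,000xg for 90 min. That supernatant came from crude K562 extract at 1 mg/mL protein treated with 10 μM compound for 30 min, heated for 3 min across 48°C-58°C, pooled and brought to 0.5% NP-40 at 4°C.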

[2] = compound: C/C(=N\NC(=O)C1=CC(=CC=C1)S(=O)(=O)N2CCOCC2)/C3=C(C=CC(=C3)Cl)O
How it was run: as §1

[3] = compound: C1=CC(=CC=C1C2=NC3=C(N2)C=C(C=C3)C(=O)N)OC4=CC=C(C=C4)Cl
How it was run: as §1

[4] = compound: C1=CC2=C(C=CC(=C2)/C=C\3/C(=O)NC(=NCC4=CC=CS4)S3)N=C1
How it was run: as §1

[5] = compound: C1=CC2=NC=CN=C2C=C1/C=C/3\C(=O)NC(=O)S3
How it was run: as §1

[6] = compound: C1=CC=C(C=C1)C2=NC(=C(N2)C3=CC=NC=C3)C4=CC(=C(C=C4)Cl)O
How it was run: as §1

[7] = compound: C1=CC=C2C(=C1)C3=NNC4=CC=CC(=C43)C2=O
How it was run: as §1

[8] = compound: C1CCN(C1)C(=O)NC2=CC=CC(=C2)NC3=NC=C(C(=N3)NCCC4=CN=CN4)Br
How it was run: as §1

[9] = compound: C1CN(CCC1(CC2=CC=C(C=C2)Cl)N)C3=NC=NC4=C3C=CN4
How it was run: as §1

[10] = compound: C1COCCN1CCN2C3=CC=CC=C3N=C2NC(=O)C4=CC(=CC=C4)[N+](=O)[O-] [IRAK-1-4 Inhibitor I]
How it was run: as §1

[11] = compound: C=CC(=O)N1CCC[C@@H](n2nc(-c3ccc(Oc4ccccc4)cc3)c3c(N)ncnc32)C1 [ibrutinib]
How it was run: as §1

[12] = compound: CC(=O)c1cnc2ccc(-c3cc(Cl)c(O)c(Cl)c3)nc2c1N[C@H]1CC[C@H](CN(C)C)CC1
How it was run: as §1

[13] = compound: CC(C)(C)Cn1c(N)nc2ccc(-c3[nH]c(C(C)(C)C)nc3-c3ccc(F)cc3)nc21 [ralimetinib]
How it was run: as §1

[14] = compound: CC(C)(O)CC(=O)NCCn1ccc2ncnc(Nc3ccc(Oc4cccc(C(F)(F)F)c4)c(Cl)c3)c21
How it was run: as §1

[15] = compound: CC(C)C1=C2N=C(C=C(N2N=C1)NCC3=CC=CC=C3)NCCCCCCN
How it was run: as §1

[16] = compound: CC1=C(C(CC(=O)N1)C2=CC=C(C=C2)C(F)(F)F)C(=O)NC3=C(C=C4C(=C3)C=NN4)F
How it was run: as §1

[17] = compound: CC1=C(C2=C(C=C1)C(=O)C3=CC=CC=C3N2CCCN)C
How it was run: as §1

[18] = compound: CC1=C(C=C(C=C1)NC(=O)C2=CC(=CC=C2)C(C)(C)C#N)NC3=CC4=C(C=C3)N=CN(C4=O)C
How it was run: as §1

[19] = compound: CC1=C(C=C(C=C1)NC(=O)C2=CC(=CC=C2)N(C)C)NC(=O)C3=CC=C(C=C3)O
How it was run: as §1

[20] = compound: CC1=CC=C(C=C1)SC2=C3C=C(SC3=CN=C2)C(=O)N
How it was run: as §1

Measured: log2 fold change

VPS11 (UniProt Q9H270)
inactive: [1] 0.049 | [2] -0.037 | [3] 0.014 | [4] 0.034 | [5] 0.014 | [6] 0.011 | [7] -0.053 | [8] 0.003 | [9] -0.002 | [10] -0.031 | [11] -0.002 | [12] 0.025 | [13] 0.033 | [14] -0.025 | [15] 0.001 | [16] 0.003 | [17] 0.031 | [18] 0.026 | [19] -0.03 | [20] -0.002

ULK3 isoform 4 (UniProt Q6PHR2)
inactive: [1] 0.156 | [2] 0.149 | [3] -0.008 | [4] -0.151 | [5] -0.053 | [7] 0.177 | [8] 0.179 | [9] 0.01 | [11] -0.08 | [12] -0.024 | [15] -0.091 | [17] -0.06 | [18] 0.094 | [20] 0.08

ZSCAN26 (UniProt Q16670)
inactive: [18] 0.007

ZNF593 (UniProt O00488)
Chain of UniProt O00488 (O00488 whole entry, looked up): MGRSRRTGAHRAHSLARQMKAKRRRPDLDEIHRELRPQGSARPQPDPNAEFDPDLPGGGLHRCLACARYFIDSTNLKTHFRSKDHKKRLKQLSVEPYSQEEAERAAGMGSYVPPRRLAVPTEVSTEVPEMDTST
inactive: [1] -0.084 | [2] -0.149 | [3] 0.116 | [4] 0.003 | [5] 0.005 | [6] -0.098 | [7] 0.059 | [8] 0 | [9] 0.084 | [10] 0.003 | [11] 0.018 | [12] 0.17 | [13] 0.096 | [14] 0.013 | [15] -0.081 | [17] -0.017 | [18] -0.028 | [19] -0.034 | [20] -0.051

ZNF644 (UniProt Q9H582)
Chain of UniProt Q9H582 (Q9H582 whole entry, looked up): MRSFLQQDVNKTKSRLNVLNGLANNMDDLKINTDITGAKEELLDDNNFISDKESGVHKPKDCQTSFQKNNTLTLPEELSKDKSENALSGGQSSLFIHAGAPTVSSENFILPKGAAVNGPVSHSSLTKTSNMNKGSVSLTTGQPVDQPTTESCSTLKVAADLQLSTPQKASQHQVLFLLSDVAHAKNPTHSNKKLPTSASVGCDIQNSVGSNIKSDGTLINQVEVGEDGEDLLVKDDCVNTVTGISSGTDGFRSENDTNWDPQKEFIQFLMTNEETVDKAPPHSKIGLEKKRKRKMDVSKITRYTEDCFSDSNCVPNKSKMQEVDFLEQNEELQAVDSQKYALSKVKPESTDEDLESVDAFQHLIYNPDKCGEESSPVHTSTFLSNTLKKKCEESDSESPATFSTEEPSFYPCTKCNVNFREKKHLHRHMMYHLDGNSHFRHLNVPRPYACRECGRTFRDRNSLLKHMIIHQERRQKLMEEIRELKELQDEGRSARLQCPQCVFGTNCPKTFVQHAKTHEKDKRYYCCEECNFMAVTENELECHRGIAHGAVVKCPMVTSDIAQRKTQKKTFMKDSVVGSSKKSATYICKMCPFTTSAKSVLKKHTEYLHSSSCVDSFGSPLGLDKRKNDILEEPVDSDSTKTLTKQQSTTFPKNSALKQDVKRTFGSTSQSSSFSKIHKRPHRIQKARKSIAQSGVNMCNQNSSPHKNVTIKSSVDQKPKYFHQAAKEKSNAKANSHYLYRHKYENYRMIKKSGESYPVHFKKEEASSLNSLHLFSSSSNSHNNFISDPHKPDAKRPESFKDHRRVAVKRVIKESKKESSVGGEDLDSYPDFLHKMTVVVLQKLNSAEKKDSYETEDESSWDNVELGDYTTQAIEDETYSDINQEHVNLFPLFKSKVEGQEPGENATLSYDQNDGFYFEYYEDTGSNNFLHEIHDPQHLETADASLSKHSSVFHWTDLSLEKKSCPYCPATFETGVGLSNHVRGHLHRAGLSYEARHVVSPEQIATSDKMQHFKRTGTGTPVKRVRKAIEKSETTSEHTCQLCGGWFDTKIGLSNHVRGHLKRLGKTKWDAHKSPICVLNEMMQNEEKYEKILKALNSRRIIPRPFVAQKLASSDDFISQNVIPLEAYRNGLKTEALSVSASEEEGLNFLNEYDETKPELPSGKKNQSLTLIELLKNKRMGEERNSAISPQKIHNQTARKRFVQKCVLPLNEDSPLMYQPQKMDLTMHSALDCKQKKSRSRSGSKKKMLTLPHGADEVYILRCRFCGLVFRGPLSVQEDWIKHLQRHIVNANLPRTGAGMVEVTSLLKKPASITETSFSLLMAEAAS
inactive: [1] 0.192 | [2] -0.085 | [3] 0.071 | [4] 0.075 | [5] 0.066 | [6] -0.115 | [7] -0.04 | [8] 0.036 | [9] -0.037 | [10] 0.035 | [11] 0.07 | [13] -0.023 | [14] 0.052 | [15] 0.038 | [16] -0.061 | [17] 0.042 | [18] -0.005 | [19] -0.02

VPS72 (UniProt Q15906)
Chain of UniProt Q15906 (Q15906 whole entry, looked up): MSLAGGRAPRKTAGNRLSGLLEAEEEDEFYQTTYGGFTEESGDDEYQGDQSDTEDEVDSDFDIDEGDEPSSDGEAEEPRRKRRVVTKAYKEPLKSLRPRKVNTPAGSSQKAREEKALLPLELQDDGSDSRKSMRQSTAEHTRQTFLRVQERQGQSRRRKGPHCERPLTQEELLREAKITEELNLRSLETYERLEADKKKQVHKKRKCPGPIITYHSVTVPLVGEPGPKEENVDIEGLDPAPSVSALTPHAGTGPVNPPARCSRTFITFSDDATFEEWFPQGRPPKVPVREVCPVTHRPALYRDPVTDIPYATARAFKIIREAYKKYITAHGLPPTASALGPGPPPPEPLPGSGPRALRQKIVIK
inactive: [1] 0.056 | [2] -0.036 | [3] 0.046 | [4] -0.057 | [6] -0.04 | [7] 0.052 | [8] 0.024 | [9] 0.059 | [10] -0.008 | [12] 0.016 | [13] 0.046 | [14] -0.06 | [15] -0.028 | [16] -0.098 | [17] 0.005 | [18] 0 | [19] -0.01 | [20] -0.038

VASN (UniProt Q6EMK4)
Chain of UniProt Q6EMK4 (Q6EMK4 whole entry, looked up): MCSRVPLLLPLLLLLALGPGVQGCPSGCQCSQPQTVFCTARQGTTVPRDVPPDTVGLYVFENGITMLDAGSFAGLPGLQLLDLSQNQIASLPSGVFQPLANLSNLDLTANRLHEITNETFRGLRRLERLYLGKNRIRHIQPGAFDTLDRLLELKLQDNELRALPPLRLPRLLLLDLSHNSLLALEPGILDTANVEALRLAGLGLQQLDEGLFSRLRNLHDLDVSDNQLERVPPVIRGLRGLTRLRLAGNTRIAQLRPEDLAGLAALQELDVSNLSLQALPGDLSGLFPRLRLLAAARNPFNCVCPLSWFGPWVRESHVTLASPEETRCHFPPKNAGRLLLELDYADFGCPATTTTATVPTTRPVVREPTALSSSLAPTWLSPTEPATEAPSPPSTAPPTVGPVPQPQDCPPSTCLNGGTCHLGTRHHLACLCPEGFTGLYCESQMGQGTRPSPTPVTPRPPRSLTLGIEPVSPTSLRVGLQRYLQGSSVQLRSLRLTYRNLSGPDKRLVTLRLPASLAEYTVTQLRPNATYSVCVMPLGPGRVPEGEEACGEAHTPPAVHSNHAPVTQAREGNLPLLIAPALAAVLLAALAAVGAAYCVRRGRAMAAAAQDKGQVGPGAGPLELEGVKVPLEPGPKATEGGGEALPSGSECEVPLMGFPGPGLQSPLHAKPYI
active: [1] -0.644
inactive: [3] 0.071 | [6] -0.191 | [8] -0.277 | [9] -0.01 | [10] 0.222 | [13] 0.332 | [14] 0.172 | [15] -0.004 | [17] -0.255 | [19] -0.295

UTRN isoform 2 (UniProt P46939)
inactive: [1] -0.222 | [3] 0.247 | [5] -0.072 | [8] 0.135 | [9] 0.171 | [11] -0.03 | [15] -0.012

USP22 (UniProt Q9UPT9)
inactive: [1] 0.072 | [2] 0.019 | [3] -0.025 | [4] 0.048 | [5] -0.022 | [6] -0.003 | [7] -0.013 | [8] -0.021 | [9] 0.004 | [10] -0.005 | [11] -0.031 | [13] 0.023 | [14] 0.006 | [15] 0.027 | [16] -0.057 | [17] -0.034 | [18] 0.065 | [19] 0.056

UNC13A (UniProt Q9UPW8)
inactive: [1] 0.069 | [3] 0.039 | [15] 0.022 | [16] -0.053

ZNF281 (UniProt Q9Y2X9)
inactive: [1] -0.191 | [3] -0.106 | [6] 0.006 | [10] 0.069 | [13] -0.055 | [14] 0.081 | [15] 0.039 | [17] -0.008 | [18] -0.081 | [19] -0.041

ZNF146 (UniProt Q15072)
inactive: [17] -0.187

UNKL (UniProt E9PDK2)
inactive: [2] -0.088 | [4] 0.166 | [5] 0.061 | [7] -0.122 | [8] 0.155 | [9] 0.156 | [11] -0.191 | [17] -0.086 | [18] 0.025

ZYG11A (UniProt Q6WRX3)
Chain of UniProt Q6WRX3 (Q6WRX3 whole entry, looked up): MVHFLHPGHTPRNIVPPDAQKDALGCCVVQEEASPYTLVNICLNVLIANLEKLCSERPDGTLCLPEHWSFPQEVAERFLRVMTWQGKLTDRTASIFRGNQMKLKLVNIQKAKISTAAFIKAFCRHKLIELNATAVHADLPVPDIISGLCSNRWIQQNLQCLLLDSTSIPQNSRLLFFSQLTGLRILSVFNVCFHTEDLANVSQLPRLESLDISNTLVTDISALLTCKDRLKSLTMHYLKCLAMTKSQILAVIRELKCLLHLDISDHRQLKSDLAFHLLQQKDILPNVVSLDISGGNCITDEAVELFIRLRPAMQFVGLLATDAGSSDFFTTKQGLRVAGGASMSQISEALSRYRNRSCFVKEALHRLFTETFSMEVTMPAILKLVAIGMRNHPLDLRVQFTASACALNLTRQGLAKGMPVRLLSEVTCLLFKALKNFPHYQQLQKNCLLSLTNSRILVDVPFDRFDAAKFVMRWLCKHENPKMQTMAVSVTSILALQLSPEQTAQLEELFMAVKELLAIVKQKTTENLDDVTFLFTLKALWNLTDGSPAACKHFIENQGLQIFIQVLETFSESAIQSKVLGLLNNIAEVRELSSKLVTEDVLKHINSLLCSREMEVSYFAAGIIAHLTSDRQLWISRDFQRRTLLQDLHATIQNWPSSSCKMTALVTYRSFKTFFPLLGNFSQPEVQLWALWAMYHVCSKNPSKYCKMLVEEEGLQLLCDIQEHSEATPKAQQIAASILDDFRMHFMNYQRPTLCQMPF
inactive: [1] -0.125 | [3] -0.059 | [5] -0.061 | [6] -0.04 | [10] -0.004 | [11] 0.228 | [12] 0.063 | [13] 0.082 | [14] -0.087 | [15] -0.159 | [16] 0.046 | [19] 0.052 | [20] -0.315

WSB1 (UniProt Q9Y6I7)
Chain of UniProt Q9Y6I7 (Q9Y6I7 whole entry, looked up): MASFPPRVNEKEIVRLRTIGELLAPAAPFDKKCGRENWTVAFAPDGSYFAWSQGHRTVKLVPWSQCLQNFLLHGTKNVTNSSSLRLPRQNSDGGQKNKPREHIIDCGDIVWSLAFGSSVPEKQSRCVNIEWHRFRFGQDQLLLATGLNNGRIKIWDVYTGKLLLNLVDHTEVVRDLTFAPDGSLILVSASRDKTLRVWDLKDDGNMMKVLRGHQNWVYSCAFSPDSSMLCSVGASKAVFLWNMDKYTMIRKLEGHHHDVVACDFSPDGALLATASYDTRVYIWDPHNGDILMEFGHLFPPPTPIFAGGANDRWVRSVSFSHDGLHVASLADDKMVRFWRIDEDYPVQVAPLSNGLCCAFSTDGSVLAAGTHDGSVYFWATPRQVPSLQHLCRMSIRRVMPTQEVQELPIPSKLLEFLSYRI
inactive: [6] 0.037 | [10] -0.093 | [13] 0.08 | [14] -0.006 | [17] -0.037 | [19] -0.028

ZNF652 (UniProt Q9Y2D9)
inactive: [18] 0.042

WAS (UniProt P42768)
Chain of UniProt P42768 (P42768 whole entry, looked up): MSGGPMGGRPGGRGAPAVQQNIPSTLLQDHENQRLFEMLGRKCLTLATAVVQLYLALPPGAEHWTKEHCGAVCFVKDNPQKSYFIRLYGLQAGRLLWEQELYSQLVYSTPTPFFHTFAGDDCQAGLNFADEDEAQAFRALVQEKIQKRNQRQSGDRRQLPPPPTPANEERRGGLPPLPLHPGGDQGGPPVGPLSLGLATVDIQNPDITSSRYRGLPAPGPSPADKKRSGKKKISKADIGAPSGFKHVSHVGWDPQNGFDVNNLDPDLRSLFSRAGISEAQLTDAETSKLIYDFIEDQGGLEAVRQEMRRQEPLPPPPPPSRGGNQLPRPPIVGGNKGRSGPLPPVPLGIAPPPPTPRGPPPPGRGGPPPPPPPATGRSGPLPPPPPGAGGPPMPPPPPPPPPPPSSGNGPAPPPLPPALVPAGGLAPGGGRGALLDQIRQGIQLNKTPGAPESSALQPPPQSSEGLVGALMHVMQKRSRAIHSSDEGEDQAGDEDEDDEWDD
inactive: [1] 0.023 | [3] 0.074 | [5] -0.149 | [8] 0.007 | [9] 0.026 | [11] -0.06 | [15] -0.01 | [16] 0.071 | [17] 0.143

WIPI1 (UniProt Q5MNZ9)
inactive: [1] -0.025 | [3] -0.006 | [5] -0.016 | [6] -0.027 | [8] 0.035 | [9] -0.013 | [10] -0.007 | [11] 0.098 | [12] -0.062 | [13] 0.002 | [14] 0.019 | [15] -0.008 | [16] 0.1 | [17] -0.023 | [18] -0.005 | [19] -0.009 | [20] -0.033

WAC isoform 5 (UniProt Q9BTA9)
inactive: [1] -0.01 | [3] -0.156 | [6] 0.062 | [10] 0.018 | [13] 0.059 | [14] -0.145 | [15] -0.038 | [17] 0.127 | [19] 0.096

ZSWIM8 isoform 4 (UniProt A7E2V4)
active: [2] 0.508
inactive: [1] 0.025 | [3] -0.053 | [4] 0.02 | [5] -0.044 | [6] -0.021 | [7] -0.163 | [8] -0.239 | [9] 0.109 | [10] -0.122 | [11] -0.08 | [13] 0.101 | [14] -0.048 | [15] 0.002 | [16] -0.017 | [17] 0.28 | [18] -0.131 | [19] 0.105

WIPI2 isoform 6 (UniProt Q9Y4P8)
inactive: [5] 0.079 | [11] -0.021

ZNF845 (UniProt Q96IR2)
inactive: [1] -0.033 | [2] -0.145 | [3] 0.102 | [4] 0.02 | [5] -0.09 | [6] 0.047 | [7] -0.123 | [10] -0.044 | [11] 0.087 | [12] -0.039 | [13] 0.093 | [14] 0 | [15] -0.061 | [16] -0.047 | [17] 0.072 | [18] 0.005 | [19] -0.012 | [20] -0.109

VPS37B (UniProt Q9H9H4)
Chain of UniProt Q9H9H4 (Q9H9H4 whole entry, looked up): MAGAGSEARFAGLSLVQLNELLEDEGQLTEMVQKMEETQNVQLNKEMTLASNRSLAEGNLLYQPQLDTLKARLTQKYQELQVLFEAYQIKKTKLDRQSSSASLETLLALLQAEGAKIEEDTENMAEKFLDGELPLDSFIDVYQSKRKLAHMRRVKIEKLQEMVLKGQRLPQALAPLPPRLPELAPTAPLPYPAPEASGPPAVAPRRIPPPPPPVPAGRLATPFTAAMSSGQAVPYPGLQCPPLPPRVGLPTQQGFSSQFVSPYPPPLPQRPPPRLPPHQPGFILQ
inactive: [1] -0.046 | [2] 0.078 | [3] 0.059 | [4] 0.002 | [5] -0.011 | [6] 0.031 | [7] 0 | [8] 0.043 | [9] 0.098 | [10] -0.012 | [11] 0.024 | [12] 0.014 | [13] -0.055 | [14] 0.009 | [15] -0.028 | [16] 0 | [17] -0.008 | [18] 0.019 | [19] 0.012 | [20] 0.028

XPOT (UniProt F5GYW6)
inactive: [12] -0.027 | [20] 0.041

ZNF346 (UniProt Q9UL40)
Chain of UniProt Q9UL40 (Q9UL40 whole entry, looked up): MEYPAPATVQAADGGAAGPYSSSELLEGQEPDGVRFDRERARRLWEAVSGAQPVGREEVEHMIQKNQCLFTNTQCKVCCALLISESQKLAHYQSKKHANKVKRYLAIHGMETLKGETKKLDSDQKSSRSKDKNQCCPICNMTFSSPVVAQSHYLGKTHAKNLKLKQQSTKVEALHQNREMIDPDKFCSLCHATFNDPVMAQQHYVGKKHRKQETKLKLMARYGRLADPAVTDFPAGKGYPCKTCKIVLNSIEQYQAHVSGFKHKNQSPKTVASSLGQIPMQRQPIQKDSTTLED
inactive: [1] -0.057 | [3] -0.009 | [5] -0.035 | [6] -0.014 | [8] 0.016 | [9] -0.002 | [10] 0.015 | [11] -0.041 | [12] 0.008 | [13] -0.019 | [14] -0.075 | [15] -0.012 | [16] -0.08 | [17] 0.111 | [18] -0.019 | [19] -0.004 | [20] 0.018

ZBTB40 (UniProt Q9NUA8)
inactive: [1] -0.044 | [2] -0.019 | [3] -0.014 | [4] -0.075 | [6] -0.045 | [7] -0.017 | [10] -0.048 | [12] 0.035 | [13] 0.096 | [14] -0.012 | [15] 0.057 | [16] 0.081 | [17] -0.042 | [18] 0.009 | [19] -0.007 | [20] -0.044

ZSCAN21 (UniProt Q9Y5A6)
inactive: [8] -0.022 | [9] 0.037
